mHTT CaM bind – disrupts binding of mutant huntingtin to calmodulin; AlphaScreen His-mHTT/GST-CaM binding, luminescence; inhibition, % at 15 µM; hit rate 3.6% among 190,000; AID 1671202
Pf apPOL inh – Pf-apPOL DNA polymerase inhibition; Recombinant Pf-apPOL, molecular beacon fluorescence, 1.5 h; inhibition, % at 10 µM; hit rate 0.25% among 210,000; AID 1794808
Of the large screens only hits and unclear results are named; the others gave an inactive call; ! = not active in a repeat. Only some compounds are listed: those with a hit (about 3.6% of all), similar ones and a draw of the others. No stated cut-off is given here; in the data, active means inhibition above about 50%; inactive means the rest.

CCn1c(N2CCC(C(=O)NCc3ccc(F)cc3)CC2)cc(=O)n(C)c1=O	none
Cc1ccc(-c2ccc(CN3C(CC(C)C)C(=O)N(Cc4cn(Cc5ccco5)nn4)CCS3(=O)=O)cc2)cc1 (stereo not given)	none
CC(C)c1ccc(C2C3=C(CC(C)(C)CC3=O)NC3=C2C(=O)c2ccccc23)cc1 (stereo not given)	mHTT CaM bind 65
CC1=NOC(=O)/C1=C/c1ccc(OCc2ccc(F)cc2)c(Cl)c1	none
CCOc1ccc(N2C(=O)C3C(c4ccccc4)OC4(C(=O)c5ccccc5C4=O)C3C2=O)cc1 (stereo not given)	none
COc1ccc(C)cc1NC(=O)c1nc(C)oc1C	none
COc1ccc(C=Nc2ncn[nH]2)cc1Cn1cc([N+](=O)[O-])cn1	none
Cc1noc(C)c1C1CCCN1Cc1ccccc1OC(C)C (stereo not given)	none
O=C(Nc1ccc(N2CCCCC2)cc1)c1ccccc1	none (no result: mHTT CaM bind)
COc1ccc(-c2cc([C@H]3[C@@H]4C=CCC[C@@]4(C)C(=O)N3Cc3ccccc3)ccc2F)cc1	none
COc1cc(/C=C2\C(=O)ON=C2C)ccc1OCc1ccc(F)cc1	mHTT CaM bind 99.0
Cc1ncn(-c2ccc(CNC(=O)C3CCCCC3)cc2)c1C	none
CN1CCN(C(CNC(=O)c2ccc3nsnc3c2)c2ccc(F)cc2)CC1 (stereo not given)	none
Cc1cc(I)cc2c1NC(c1ccc(F)cc1)C1CC=CC21 (stereo not given)	mHTT CaM bind 54
O=C(COc1ccc(F)cc1)N1CCCC(c2ccnc(-c3ccccc3)n2)C1 (stereo not given)	mHTT CaM bind 72.8
CN(C)c1ccc(/C=C2\C(=O)N(c3ccccc3)N=C2c2ccccc2)cc1	mHTT CaM bind 56
CCn1cc2c3c(cccc31)CN(C(=O)NC(C)C)CC2	none
Cc1ccc(C2C(C#N)=C(N)Oc3c2sc2ccccc32)o1 (stereo not given)	mHTT CaM bind 86
COc1ccc(C(=O)CC(=O)c2ccccc2)cc1	none
O=c1c(Nc2ccccc2)nsnc1Nc1ccccc1	none
COc1ccc(-c2nc3ccc(C)cn3c2NC(=O)C(Cl)Cl)cc1OC	mHTT CaM bind 52
CC1=NN(c2ccc(Br)cc2)C(=O)/C1=C/c1ccc(-c2ccc3c(c2)C(=O)NC3=O)o1	none
O=C(Cc1c(C(=O)O)[nH]c2ccc(Cl)cc12)NC1CC1	none
Cn1c(=O)c2c(-c3ccccc3)n(Cc3ccccc3)cc2n(C)c1=O	none
COc1ccc(NC(NC(=O)c2ccc(Cl)cc2)C(Cl)(Cl)Cl)cc1 (stereo not given)	mHTT CaM bind 57.0
CCOc1ccc(C(=O)Nc2c3c(nn2-c2ccc(OC)cc2)CS(=O)C3)cc1 (stereo not given)	none
COc1cc(C=C2Oc3c(ccc4c3CN(CCN3CCOCC3)CO4)C2=O)cc(OC)c1OC	mHTT CaM bind 89
COc1ccc(-c2nc3cccnc3n2C2CCN(C(=O)c3cccs3)C2)cc1 (stereo not given)	none
Brc1ccc2c(c1)OCCOCCOc1ccc(Br)cc1OCCO2	none
Nc1ccc(CCc2nc3ccc(N)cc3[nH]2)cc1	none
CSc1ccc(C2Oc3ccccc3C3=C2C(c2cccs2)n2ncnc2N3)cc1 (stereo not given)	none
CCN(CC)CC(O)COCC12CC3CC(CC(C3)C1)C2 (stereo not given)	none
Cc1ccc(-n2nc3c(c2NC(=O)c2cccc([N+](=O)[O-])c2C)CSC3)cc1	none
c1ccc(-n2cnc3cnccc32)cc1	none (no result: Pf apPOL inh)
Cc1ccc(N=C2C(=O)N(CN3CCOCC3)c3ccccc32)cc1	none
Cc1ccc2ncc3c(=O)n(CC(=O)Nc4cccc(F)c4)[nH]c3c2c1	mHTT CaM bind 80.6
CC1=NN(C(=O)COc2ccc(Cl)c(C)c2)C(O)(C(F)(F)F)C1 (stereo not given)	none
Cc1ccc(-c2cc(-c3ccccc3Cl)[nH]n2)c(O)c1	mHTT CaM bind 65
Cc1nc(C)n(CC(O)COc2ccc(-c3ccccc3)cc2)n1 (stereo not given)	none
CC(C)(C)c1ccc(C2C3=C(CCCC3=O)NC3=C2C(=O)c2ccccc23)cc1 (stereo not given)	mHTT CaM bind 63
COc1ccc(CN(CCC2(Cc3ccccc3)CCOC(C)(C)C2)C(C)=O)cc1 (stereo not given)	none
Cc1cc(C)cc(-n2cc(-c3ccc4c(c3)OCO4)[nH]c2=O)c1	none
O=C(CSc1cccc2cccnc12)c1ccc(F)cc1	none
Cc1ccccc1N1CCN(Cc2cc3c(cc2[N+](=O)[O-])OCO3)CC1	none
COc1ccc(-c2nc3cccnc3n2C2CCN(C(=O)c3ccc(Cl)s3)C2)cc1 (stereo not given)	mHTT CaM bind 70
NC(N)=NC(N)=Nc1cc(-c2cccs2)[nH]n1	none (no result: mHTT CaM bind)
Cc1ccc(CNS(=O)(=O)c2ccc3[nH]c4c(c3c2)CCCC4)o1	mHTT CaM bind 50.2
Cc1ccccc1-c1cc(-c2ccccc2O)on1	none
CCCN1CC=C2C(C#N)=C(N)C(C#N)(C#N)C(c3ccc(-c4ccccc4)cc3)C2C1 (stereo not given)	mHTT CaM bind 63
CCCCC(=O)NC(c1ccco1)c1cc([N+](=O)[O-])c2cccnc2c1O (stereo not given)	mHTT CaM bind 100
CC(C)N1CCC2(CC1)N=C(c1ccccc1O)CC(c1ccccc1O)N2 (stereo not given)	none
Cc1cc(=O)c2n(Cc3ccc(Cl)cc3Cl)nc[n+]2[nH]1	none
O=C(CSc1cn(Cc2ccccc2Cl)c2ccccc12)Nc1ccc2c(c1)OCO2	none
CCc1ccc(-n2cnc3cc(C(=O)NCCCOC)ccc32)cc1	none
CCCCC[C@H](C)N1C[C@@H](COCc2ccccc2)Oc2cc(N3CCC[C@H]3C(N)=O)ccc2S1(=O)=O	mHTT CaM bind 69.4
O=S(=O)(c1ccc(Cl)cc1)N1CCN(c2nc3ccccc3[nH]2)CC1	none
CC(=O)N1CCC2(CC1)N=C(c1ccc(C)cc1C)CC(c1cc(Cl)ccc1O)N2 (stereo not given)	mHTT CaM bind 87.8
O=C(Cc1ccc2c(c1)OCO2)Nc1ccc2scnc2c1	none
Cc1ccc(NC(=O)c2cc3cc(Br)ccc3oc2=O)c(Br)c1	Pf apPOL inh 85.0
CC(C)NC(=O)N(C)CC(=O)N1N=C(c2ccccc2F)CC1c1ccccc1F (stereo not given)	none
CCn1c(N2CCC(C(=O)NCc3cccc(Cl)c3)CC2)cc(=O)n(C)c1=O	mHTT CaM bind 59
CCCCCCn1c(SCC(O)CO)nc2c1c(=O)[nH]c(=O)n2C (stereo not given)	none
CC(=O)Nc1nonc1OCCOc1nonc1NC(C)=O	none
O=C(NCc1ccco1)N1CCC2(CC1)Nc1cc(F)ccc1-n1cccc12	none
O=c1[nH]c2ccc(N=Cc3cc(Br)cc(Br)c3O)cc2[nH]1	mHTT CaM bind 61.0
O=[N+]([O-])c1ccc(/C=C/CNc2cccc(F)c2)o1	mHTT CaM bind 59
O=C(c1ccc2ncc3c(=O)n(-c4ccc(F)cc4)[nH]c3c2c1)N1CCCCC1	none
CN1CCN(C(=O)CN(C)S(=O)(=O)c2ccc(Cl)cc2)CC1	none
O=C(CCCn1cccc1)Nc1ccc2c(c1)OCCO2	Pf apPOL inh 78
O=C(CCCN1C(=O)c2cccnc2C1=O)Nc1c(F)cccc1F	none
Cc1cc2cc(CCNC(=O)c3ccccc3F)c(=O)[nH]c2cc1C	none
